This passage reports outcome and AC50 results from PubChem BioAssay (EPA / NIEHS).

Where “and” joins values, the source holds several entries; their conditions need not be identical. Equal values may be shown once. More than one record can exist for a structure, and the calls need not agree. Calls of active or inactive are those of the source. Rule for the calls: active = hit-call score of the fitted dose curve at least 0.9, where 1 is the maximum; inactive = score below 0.9.

The term AC50 denotes the concentration at which the activity in the assay is half-maximal.

Read-out in assay [1]: Interferon-gamma inducible Protein 10 (IP10), CXCL10 (gene 3627)
The experiment in a line: BSK_hDFCGF_IP10: BioMAP Diversity Plus: hDFCGF Assay for Interferon-gamma inducible Protein 10 (IP10) Biomarker Activity (AID 2283053). To be noted: primary human foreskin fibroblasts; actives raise or lower the signal. A digest of the protocol:
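Chemical-treated human skin fibroblasts (primary) were sampled at 24 h for IP-10 by ELISA. Both increases and decreases relative to DMSO were scored.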

Read-out in assay [2]: Urokinase-type plasminogen activator receptor (uPAR), PLAUR (gene 5329)
The experiment in a line: BSK_CASM3C_uPAR: BioMAP Diversity Plus: CASM3C Assay for Urokinase-type plasminogen activator receptor (uPAR) Biomarker Activity (AID 2283054).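 Note: cell-surface uPAR protein level quantified by ELISA.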 The following applies: primary human coronary artery smooth muscle cells; actives raise or lower the signal.

Read-out in assay [3]: Vascular cell adhesion molecule 1 (VCAM1), VCAM1 (gene 7412)
Description: BSK_CASM3C_VCAM1: BioMAP Diversity Plus: CASM3C Assay for Vascular cell adhesion molecule 1 (VCAM1) Biomarker Activity (AID 2283055).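 Note: VCAM-1 protein level quantified by ELISA on the cells.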 The following applies: primary human coronary artery smooth muscle cells; actives raise or lower the signal.

Read-out in assay [4]: Collagen III, COL3A1 (gene 1281)
Description: BSK_hDFCGF_CollagenIII: BioMAP Diversity Plus: hDFCGF Assay for Collagen III Biomarker Activity (AID 2283056). The following applies: primary human foreskin fibroblasts; actives raise or lower the signal. A digest of the protocol: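 Human foreskin primary fibroblasts were exposed to test chemicals for 24 h, after which collagen III was quantified by ELISA. Activity was fitted bidirectionally against DMSO as negative control and baseline.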

Read-out in assay [5]: Epidermal growth factor receptor (EGFR), EGFR (gene 1956)
Description: BSK_hDFCGF_EGFR: BioMAP Diversity Plus: hDFCGF Assay for Epidermal growth factor receptor (EGFR) Biomarker Activity (AID 2283057). The following applies: primary human foreskin fibroblasts; actives raise or lower the signal. In a few lines:
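Cell-based multiplexed assay in primary human foreskin fibroblasts. EGFR is read by ELISA 24 h after treatment and compared with DMSO controls.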

Read-out in assay [6]: Interleukin-8 (IL8), CXCL8 (gene 3576)
The experiment in a line: BSK_hDFCGF_IL8: BioMAP Diversity Plus: hDFCGF Assay for Interleukin-8 (IL8) Biomarker Activity (AID 2283058). The following applies: primary human foreskin fibroblasts; actives raise or lower the signal. A digest of the protocol:
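hDFCGF human dermal fibroblasts; 24 h chemical exposure; IL-8 by ELISA; bidirectional curve fit vs DMSO baseline; gain or loss of signal scored.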

Assay [7] can be described thus: BSK_hDFCGF_Proliferation: Cell Proliferation Assessment in the BioMAP Diversity Plus: hDFCGF Assay (AID 2283059).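 Note: curves fitted for both rise and fall of signal versus DMSO baseline.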 The following applies: primary human foreskin fibroblasts. In a few lines: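 Total protein read at 560 nm after 0.1% SRB staining of TCA-fixed human skin fibroblasts, […]. Activity is fitted in both directions relative to DMSO as baseline.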

Read-out in assay [8]: Macrophage colony-stimulating factor (MCSF), CSF1 (gene 1435)
Description: BSK_hDFCGF_MCSF: BioMAP Diversity Plus: hDFCGF Assay for Macrophage colony-stimulating factor (MCSF) Biomarker Activity (AID 2283060). The following applies: primary human foreskin fibroblasts; actives raise or lower the signal. In a few lines: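 Human foreskin primary fibroblasts were treated with test chemical for 24 h, and M-CSF was then measured by ELISA. Data were fitted bidirectionally against DMSO as the negative control and activity baseline.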

The nature of assay [9]: BSK_hDFCGF_SRB: Viability Assessment in the BioMAP Diversity Plus: hDFCGF Assay (AID 2283061).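 Note: cells exposed to compound for 24 h before the read.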 The following applies: primary human foreskin fibroblasts. A digest of the protocol:
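Human foreskin primary fibroblasts were treated with compound and assessed 24 h after dosing. Total protein was measured by sulforhodamine B staining (0.1% SRB after 10% TCA fixation, 560 nm read) as a cytotoxicity marker, with bidirectional fitting against DMSO baseline.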

Read-out in assay [10]: TIMP metallopeptidase inhibitor 1 (TIMP1), TIMP1 (gene 7076)
Description: BSK_hDFCGF_TIMP1: BioMAP Diversity Plus: hDFCGF Assay for TIMP metallopeptidase inhibitor 1 (TIMP1) Biomarker Activity (AID 2283062). The following applies: primary human foreskin fibroblasts; actives raise or lower the signal. A digest of the protocol: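 Primary human foreskin fibroblasts in the hDFCGF system were dosed with compound for 24 h, then TIMP-1 was measured by ELISA. Activity was fitted bidirectionally relative to DMSO control; parallel SRB staining assessed cytotoxicity.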

Read-out in assay [11]: Monokine induced gamma interferon (MIG), CXCL9 (gene 4283)
The experiment in a line: BSK_hDFCGF_MIG: BioMAP Diversity Plus: hDFCGF Assay for Monokine induced gamma interferon (MIG) Biomarker Activity (AID 2283063). The following applies: primary human foreskin fibroblasts; actives raise or lower the signal. A digest of the protocol:
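ELISA read-out of MIG from primary human dermal fibroblasts 24 h post-dosing. Gain or loss of signal fitted bidirectionally, DMSO as baseline.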

Read-out in assay [12]: Matrix Metallopeptidase 1 (MMP1), MMP1 (gene 4312)
The experiment in a line: BSK_hDFCGF_MMP1: BioMAP Diversity Plus: hDFCGF Assay for Matrix Metallopeptidase 1 (MMP1) Biomarker Activity (AID 2283064). To be noted: primary human foreskin fibroblasts; actives raise or lower the signal. A digest of the protocol:
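MMP1 levels quantified by ELISA 24 h after dosing human dermal fibroblast cultures, with parallel SRB total-protein staining for overt cytotoxicity. Data fitted in both directions against DMSO baseline.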

Read-out in assay [13]: Vascular cell adhesion molecule 1 (VCAM1), VCAM1 (gene 7412)
Description: BSK_hDFCGF_VCAM1: BioMAP Diversity Plus: hDFCGF Assay for Vascular cell adhesion molecule 1 (VCAM1) Biomarker Activity (AID 2283065).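 For AC50: VCAM-1 protein level quantified by ELISA after 24 h chemical exposure.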 To be noted: primary human foreskin fibroblasts; actives raise or lower the signal. In a few lines:
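Primary human foreskin fibroblasts (hDFCGF system) were dosed with chemical and VCAM-1 was measured by ELISA 24 h later. Bidirectional curve fitting used DMSO as negative control and activity baseline.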

Read-out in assay [14]: Plasminogen activator inhibitor-1 (PAI1), SERPINE1 (gene 5054)
The experiment in a line: BSK_hDFCGF_PAI1: BioMAP Diversity Plus: hDFCGF Assay for Plasminogen activator inhibitor-1 (PAI1) Biomarker Activity (AID 2283066). The following applies: primary human foreskin fibroblasts; actives raise or lower the signal. A digest of the protocol: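 Human skin fibroblast cultures receive chemical for 24 h before PAI-1 is measured by ELISA; signal changes are fitted bidirectionally against DMSO-treated wells.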

Read-out in assay [15]: Intercellular Adhesion Molecule 1 (ICAM1), ICAM1 (gene 3383)
The experiment in a line: BSK_KF3CT_ICAM1: BioMAP Diversity Plus: KF3CT Assay for Intercellular Adhesion Molecule 1 (ICAM1) Biomarker Activity (AID 2283067). To be noted: primary human keratinocytes with fibroblasts; actives raise or lower the signal. In a few lines: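 Human keratinocyte plus foreskin fibroblast primary co-culture was exposed to chemical for 24 h. ICAM-1 was then quantified by ELISA, and the data were fit bidirectionally against DMSO as the negative control and baseline.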

Read-out in assay [16]: Interleukin-1 alpha (IL1a), IL1A (gene 3552)
Description: BSK_KF3CT_IL1a: BioMAP Diversity Plus: KF3CT Assay for Interleukin-1 alpha (IL1a) Biomarker Activity (AID 2283070). To be noted: primary human keratinocytes with fibroblasts; actives raise or lower the signal. In a few lines:
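IL-1a was detected by ELISA 24 h after chemical treatment of a co-culture of human skin keratinocytes and foreskin fibroblasts. Gain or loss of signal was fitted against the DMSO baseline.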

Read-out in assay [17]: TIMP metallopeptidase inhibitor 2 (TIMP2), TIMP2 (gene 7077)
The experiment in a line: BSK_KF3CT_TIMP2: BioMAP Diversity Plus: KF3CT Assay for TIMP metallopeptidase inhibitor 2 (TIMP2) Biomarker Activity (AID 2283071). To be noted: primary human keratinocytes with fibroblasts; actives raise or lower the signal. In a few lines:
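Measurements come from ELISA detection of TIMP-2 at 24 hours in a dosed human keratinocyte and foreskin fibroblast co-culture. DMSO serves as negative control and baseline.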

Read-out in assay [18]: Transforming growth factor beta 1 (TGFb1), TGFB1 (gene 7040)
Description: BSK_KF3CT_TGFb1: BioMAP Diversity Plus: KF3CT Assay for Transforming growth factor beta 1 (TGFb1) Biomarker Activity (AID 2283072). The following applies: primary human keratinocytes with fibroblasts; actives raise or lower the signal. In a few lines: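 TGF-b1 ELISA on a 24 h dosed co-culture of human keratinocytes and foreskin fibroblasts; cytotoxicity tracked in parallel cultures by SRB staining.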

Read-out in assay [19]: Interferon-gamma inducible Protein 10 (IP10), CXCL10 (gene 3627)
The experiment in a line: BSK_KF3CT_IP10: BioMAP Diversity Plus: KF3CT Assay for Interferon-gamma inducible Protein 10 (IP10) Biomarker Activity (AID 2283068). The following applies: primary human keratinocytes with fibroblasts; actives raise or lower the signal. A digest of the protocol:
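Human keratinocyte plus foreskin fibroblast primary co-culture exposed to test chemical for 24 h; IP-10 measured by ELISA. Concentration-response fitted bidirectionally against DMSO control as baseline.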

A short description of assay [20]: BSK_KF3CT_SRB: Viability Assessment in the BioMAP Diversity Plus: KF3CT Assay (AID 2283069). The following applies: primary human keratinocytes with fibroblasts. In a few lines: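 Cytotoxicity was gauged by SRB staining (0.1% SRB, 10% TCA fixation, 560 nm) of parallel cultures at 24 h. The cells were primary human skin keratinocytes co-cultured with fibroblasts, and activity was fitted in both directions against DMSO.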

As to `CCCCCCC(=O)O`, the result in assay [1], in assay [2], in [3], in [4], in assay [5] and in assay [6] was inactive. In addition, the result in assay [7], in [8], in assay [9], in assay [10], in assay [11] and in assay [12] was inactive. The result in assay [13], in [14], in assay [15], in [16], in [17] and in [18] was inactive.
For the compound `CCCCCCCCCCCCc1ccccc1S(=O)(=O)O`, the AC50 in assay [1] is 10.6 µM (active); in assay [3], 11.2 µM (active); in assay [6], 13.5 µM (active); in assay [7] it was 9.26 µM (active); in [8], 11.4 µM (active); in [9], 6.52 µM (active). Besides, the AC50 in assay [10] was 11.9 µM (active); in assay [11], 11.7 µM (active); in assay [12], 7.55 µM (active); in [13], 11.6 µM (active); in [14] it was 6.87 µM (active); in assay [15] it was 31.5 µM (active). In addition, the AC50 in assay [19] is 13 µM (active); in assay [20], 12.8 µM (active); in assay [16] it was 29.9 µM (active); in [17], 13.3 µM (active); in assay [18], 12.4 µM (active). In addition, the outcome in assay [2] and in assay [5] was inactive.
With `CC[C@H](c1ccc(O)cc1)[C@@H](CC)c1ccc(O)cc1`, the AC50 in [1] was 24.1 µM (active); in [3] it was 27.4 µM (active); in assay [4], 15.1 µM (active); in assay [6], 37.8 µM (active); in assay [7], 18.8 µM (active); in assay [8], 29.7 µM (active). The AC50 is 30.4 µM (active) in assay [9]; 30.6 µM (active) in [11]; 31.2 µM (active) in [12]; 25 µM (active) in assay [14]; 32.9 µM (active) in [15]; 32.5 µM (active) in assay [20]. For the same compound, the AC50 is 32 µM (active) in [16], 31.6 µM (active) in assay [17] and 29.8 µM (active) in assay [18]. Besides, the outcome in [2], in assay [5] and in assay [10] was inactive.
For the compound `COCC(C)OCC(C)O` (configuration not stated), the outcome in assay [1], in [2], in assay [3], in assay [4], in assay [5] and in assay [6] was inactive. The outcome in assay [7], in [8], in assay [9], in [10], in [11] and in assay [12] was inactive. Moreover, the result in assay [13], in [14], in [15], in assay [20], in assay [16] and in assay [17] was inactive. For the same compound, in assay [18], the result was inactive.
`OCCC(F)(F)C(F)(F)C(F)(F)C(F)(F)C(F)(F)C(F)(F)C(F)(F)C(F)(F)F`: the AC50 in assay [1] was 14.6 µM (active) and 11.2 µM (active); in [2], 42.3 µM (active) and 43.7 µM (active); in [3], 12.3 µM (active) and 23.2 µM (active) and 11.5 µM (active); in assay [6] it was 19.2 µM (active) and 17.4 µM (active); in assay [7], 11.4 µM (active) and 5.06 µM (active); in assay [8], 13.8 µM (active) and 12.1 µM (active). Besides, the AC50 in assay [9] was 13.8 µM (active) and 15.5 µM (active); in assay [10], 16.3 µM (active) and 14.6 µM (active); in assay [11], 18 µM (active) and 17.8 µM (active); in assay [12], 17.9 µM (active) and 17 µM (active); in assay [13], 16.1 µM (active) and 12.8 µM (active); in [14] it was 12.8 µM (active). Besides, the AC50 in assay [15] is 23.2 µM (active) and 20 µM (active); in [20], 18.1 µM (active) and 14.5 µM (active); in assay [16], 17.3 µM (active) and 9.96 µM (active); in [17] it was 19.9 µM (active) and 14.6 µM (active). Also, the result in [1], in [2], in assay [5], in assay [6], in assay [7] and in [8] was inactive. Also, the result in assay [9], in assay [10], in assay [11], in assay [12], in [13] and in [14] was inactive. The outcome in [15], in assay [20], in [16], in assay [17] and in [18] was inactive.
